BJeLR viability: lowers viability of BJeLR cells | BJeLR fibroblasts viability, CellTiterGlo ATP luminescence, 48 h; HRASV12, hTERT and SV40 LT/ST transformed | viability loss activity score, % (no concentration beside the values) | actives 0.64% (n = 30,000); in the data active = viability loss activity score above about 50%;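 note: higher score means fewer live cells and less ATP luminescence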
Shh pathway inh: blocks Sonic Hedgehog signaling; Shh-LIGHT2 Gli-luciferase reporter, 30 h; inhibition, % (no concentration beside the values); actives 2.1% (n = 22,000); AID 2313;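 active = mean inhibition across valid replicates above about 65%, limit read from the data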;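 note: pathway switched on by Shh-conditioned medium diluted 1 in 25 in low serum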
The depositor's hits bear a star; · = no result given. This is one part of a sample in which hits are shown more often than they occur.

SMILES | BJeLR viability | Shh pathway inh
Cc1ccc(S(=O)(=O)N(C)C[C@@H]2Oc3c(NC(=O)Nc4ccc(F)cc4)cccc3C(=O)N([C@@H](C)CO)C[C@H]2C)cc1 | 5 | 0
COC(=O)N1N=C(CC(C)C)CC1(O)C(F)(F)F (stereo not given) | 0 | ·
C[C@@H]1CN([C@@H](C)CO)C(=O)c2cccc(NC(=O)c3ccc(-c4nccs4)cc3)c2O[C@@H]1CN(C)C(=O)Nc1cccc2ccccc12 | -6 | 66*
CCOc1ccc(-c2cc(NC(=O)Nc3ccc(F)cc3)c(C(=O)OC)s2)cc1 | -6 | ·
Cc1ccccc1OCC1CN(CN(CC(C)C)CC(C)C)C(=O)O1 (stereo not given) | 6 | -50
Cc1noc(C)c1NC(=O)Nc1ccc2c(c1)C(=O)N([C@H](C)CO)C[C@H](C)[C@@H](CN(C)Cc1ccc(Oc3ccccc3)cc1)O2 | 2 | 33
O=C(NCCc1ccccc1)N1c2ccccc2Sc2ccccc21 | 0 | 92*
COc1ccc(NC(=S)NCC2CCCO2)cc1 (stereo not given) | 2 | ·
Cc1cc(C(=O)Nc2cccc3c2O[C@H](CN(C)Cc2ccc(Oc4ccccc4)cc2)[C@@H](C)CN([C@@H](C)CO)C3=O)n(C)n1 | -4 | 77*
C[C@@H]1CN([C@H](C)CO)C(=O)c2cc(NC(=O)NC3CCCCC3)ccc2O[C@@H]1CN(C)Cc1ccc(Oc2ccccc2)cc1 | 1 | 91*
COc1cc2c(c(N)c1OC)C(=O)/C(=C/c1cc(C)c(O)c(C)c1)C2 | 22 | 84*
O=C(c1ccc(Cl)cc1)N1CCN(C(c2ccccc2)c2ccccc2)CC1 | 2 | ·
COC(=O)c1c(NC(=O)c2ccc(C)cc2)sc(C)c1C | -1 | ·
C[C@H]1CN([C@@H](C)CO)C(=O)c2cccc(NC(=O)C3CCOCC3)c2O[C@H]1CN(C)S(=O)(=O)c1ccc(Cl)cc1 | -1 | 84*
Cc1c(-c2cc(NC(=O)c3ccccc3)n[nH]2)sc2ccc(Cl)cc12 | 7 | ·
O=C(C1CC1)N1c2ccccc2CCc2ccccc21 | 54* | ·
COc1ccccc1NC(=O)CSc1nncn2c1cc1oc(C)cc12 | 5 | ·
C[C@@H]1CN([C@@H](C)CO)C(=O)c2cc(NC(=O)Nc3ccc(F)cc3)ccc2O[C@@H]1CN(C)Cc1ccc(Cl)c(Cl)c1 | -3 | 85*
Cc1ccc2c(c1)c1c(n2CCc2ccncc2)CCN(C)C1 | 0 | 18
Nc1ncnc2c1cnn2-c1ccccc1 | 4 | -14
CC1CC[C@@]2(OC1)O[C@H]1CC3C4CC=C5C[C@@H](O[C@@H]6O[C@H](CO)[C@@H](O[C@@H]7O[C@@H](C)[C@H](O)[C@@H](O)[C@H]7O)[C@H](O)[C@H]6O[C@@H]6O[C@@H](C)[C@H](O)[C@@H](O)[C@H]6O)CC[C@]5(C)C4CC[C@]3(C)[C@@]1(O)[C@@H]2C (stereo not given in full) | 92* | 80*
Cc1cc(Cl)ccc1OCCCC(=O)NC1CCSC1=O (stereo not given) | 9 | ·
c1ccc(C(c2ccccc2)N2CCN(CCCc3c[nH]c4ccccc34)CC2)cc1 | 9 | -13
CC(C)=CCNc1ncnc2nc[nH]c12 | -4 | ·
C=C1CCC2C(C)(CO)CCCC2(C)C1CC/C(C)=C/C(=O)O (stereo not given) | · | -27
SMILES | BJeLR viability | Shh pathway inh
C[C@@H]1CN([C@H](C)CO)C(=O)c2cccc(NC(=O)Nc3ccc(C(F)(F)F)cc3)c2O[C@@H]1CN(C)S(=O)(=O)c1ccc(F)cc1 | -5 | -13
C[C@@H]1CN([C@H](C)CO)C(=O)Cc2cc(NC(=O)c3ccncc3)ccc2O[C@@H]1CN(C)Cc1ccc(Oc2ccccc2)cc1 | · | 73*
CC(C)=CCc1c(O[C@@H]2O[C@H](CO)[C@@H](O)[C@H](O)[C@H]2O)cc(O)c2c1O[C@H](c1ccc(O)cc1)CC2=O | -3 | -11
Cc1ccc(S(=O)(=O)N(C)C[C@@H]2Oc3c(NC(=O)Nc4ccc(F)cc4)cccc3C(=O)N([C@@H](C)CO)C[C@@H]2C)cc1 | -7 | 108*
CCCCc1c(C)c(C#N)c2[nH]c3ccccc3n2c1=O | 12 | ·
O=C(NCc1cccnc1)/C(=C\c1cccc(Oc2ccccc2)c1)S(=O)(=O)c1ccccc1 | 96* | ·
C[C@H](CO)N1C[C@H](C)[C@H](CN(C)S(=O)(=O)c2ccc(Cl)cc2)Oc2ccc(NC(=O)Nc3ccc(C(F)(F)F)cc3)cc2CC1=O | · | 72*
COc1ccc(CN(C)C[C@@H]2Oc3ccc(NC(=O)Nc4cccc5ccccc45)cc3CC(=O)N([C@@H](C)CO)C[C@@H]2C)cc1 | · | 69*
CC1=CCC[C@@H]2[C@](CCc3ccoc3)(C(=O)O)[C@H](C)CC[C@@]12C | -3 | -47
C[C@H](CO)N1C[C@H](C)[C@@H](CN(C)S(=O)(=O)c2ccc(F)cc2)Oc2c(NC(=O)Nc3ccc4c(c3)OCO4)cccc2C1=O | -6 | 13
CCOc1ccc2sc(C=NC(C)CC)c(O)c2c1 (stereo not given) | -2 | -56
C[C@H](CO)N1C[C@H](C)[C@H](CN(C)Cc2ccc(Oc3ccccc3)cc2)Oc2ccc(NC(=O)c3ccncc3)cc2CC1=O | · | 34
CC(=O)OC[C@H]1O[C@@H](Oc2cc(OC(C)=O)c3c(=O)cc(-c4ccc(OC(C)=O)cc4)oc3c2)[C@H](OC(C)=O)[C@@H](OC(C)=O)[C@@H]1OC(C)=O | -16 | 65*
COc1ccc(NC(=O)Nc2ccc3c(c2)C(=O)N([C@H](C)CO)C[C@H](C)[C@@H](CN(C)Cc2ccc4c(c2)OCO4)OCCCC[C@@H](C)O3)cc1 | · | 7
N#C/C(=C\Nc1cc(C(F)(F)F)cc(C(F)(F)F)c1)S(=O)(=O)Cc1ccc(Cl)cc1 | 12 | 107*
Fc1ccc(C=Nc2ccc3ccccc3c2)cc1 | -4 | -32
CN1CCc2cc3c(cc2C2OC(O)c4c(ccc5c4OCO5)C21)OCO3 (stereo not given) | -2 | -12
CC(C)N1CCN(c2ccc(OC[C@H]3CO[C@](Cn4cncn4)(c4ccc(Cl)cc4Cl)O3)cc2)CC1 | 3 | 45
O=C1C=CC(=O)c2c(O)c(Cl)c(Cl)c(O)c21 | 54* | 44
CCOC(=O)c1sc2nc(SCC(=O)C(C)(C)C)n(Cc3ccccc3Cl)c(=O)c2c1C | 1 | ·
C[C@@H]1CCCCO[C@@H](CN(C)Cc2ccncc2)[C@@H](C)CN([C@H](C)CO)C(=O)c2cc(NC(=O)C3CCCCC3)ccc2O1 | · | -18
Cc1noc(C)c1NC(=O)N(C)C[C@H]1Oc2ccc(NC(=O)CCN3CCOCC3)cc2CC(=O)N([C@@H](C)CO)C[C@H]1C | · | 67*
C=C1C(=O)O[C@H]2C1CCC(C)=C1C(=O)C=C(C)[C@@]12O (stereo not given in full) | -4 | 7
O=C(NCCCN1CCCCC1)c1ccc2c(c1)sc1nc(-c3ccccc3)cn12 | 17 | ·

Bioassay records from PubChem BioAssay.
